Screening results as filed in PubChem.
Rows were chosen to be rich in hits. Some 2.9% of all compounds tested hit in one or more screens of this group.
PI5P4K alpha inh – qHTS for Inhibitors of phosphatidylinositol 5-phosphate 4-kinase (PI5P4K); Phosphatidylinositol 5-phosphate 4-kinase type-2 alpha (Homo sapiens), P48426; PI5P4Kalpha enzyme, ADP-Glo luminescence, 60 min; hits give low values; max response, %; 330,000 tested, 1.2% active; AID 652105, 2013; active = max response of -50% or lower; inconclusive = between -30% and -50%; inactive = -30% or higher; also: value at the top dose of about 77 µM
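Quantitative HTS of the MLSMR library against PI5P4Kalpha with substrate. ATP added last at 5 microM final; room temperature, 60 minutes. Remaining ATP depleted, ADP converted and read as luminescence.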
ALOX12 inh – Primary qHTS assay for inhibitors of human arachidonate 12S-lipoxygenase (ALOX12): Round 2; Polyunsaturated fatty acid lipoxygenase ALOX12 (Homo sapiens), P18054; purified 12hLO, xylenol orange hydroperoxide absorbance; 580,000 tested, 1.1% active; AID 1671190, 2021; Potency, µM (highest dose often 108 µM), hits mostly inhibitors
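Hydroperoxide product was detected by ferrous iron/xylenol orange as the 573 to 405 nm absorbance ratio. Arachidonic acid at 40 uM (final) was turned over for 30 min at room temperature by 150 nM human 12hLO, pH 7.0 Hepes buffer, after 15 min compound preincubation.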
POLI inh – qHTS for Inhibitors of Polymerase Iota | DNA polymerase iota (Homo sapiens), Q9UNA4 | Pol iota fluorescent replication assay, 10 min | Potency, µM (titrated, usually from 115 µM), actives largely listed as inhibitors | 390,000 tested, 1% active
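Pol iota at 10 nM preincubated 15 min with compounds at room temperature; reaction started with fluorescent substrate, 50 nM final. Fluorescence read kinetically at 0 and 10 min; buffer-only wells as negative control.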
Pol eta inh – qHTS for Inhibitors of Polymerase Eta. 390,000 tested, 1.2% active. recombinant Pol eta, fluorescent DNA replication assay. AID 588591, 2011. Potency, µM (titrated, usually from 114 µM), most hits filed as inhibitors
Target sequence (Q9Y253 whole entry, looked up): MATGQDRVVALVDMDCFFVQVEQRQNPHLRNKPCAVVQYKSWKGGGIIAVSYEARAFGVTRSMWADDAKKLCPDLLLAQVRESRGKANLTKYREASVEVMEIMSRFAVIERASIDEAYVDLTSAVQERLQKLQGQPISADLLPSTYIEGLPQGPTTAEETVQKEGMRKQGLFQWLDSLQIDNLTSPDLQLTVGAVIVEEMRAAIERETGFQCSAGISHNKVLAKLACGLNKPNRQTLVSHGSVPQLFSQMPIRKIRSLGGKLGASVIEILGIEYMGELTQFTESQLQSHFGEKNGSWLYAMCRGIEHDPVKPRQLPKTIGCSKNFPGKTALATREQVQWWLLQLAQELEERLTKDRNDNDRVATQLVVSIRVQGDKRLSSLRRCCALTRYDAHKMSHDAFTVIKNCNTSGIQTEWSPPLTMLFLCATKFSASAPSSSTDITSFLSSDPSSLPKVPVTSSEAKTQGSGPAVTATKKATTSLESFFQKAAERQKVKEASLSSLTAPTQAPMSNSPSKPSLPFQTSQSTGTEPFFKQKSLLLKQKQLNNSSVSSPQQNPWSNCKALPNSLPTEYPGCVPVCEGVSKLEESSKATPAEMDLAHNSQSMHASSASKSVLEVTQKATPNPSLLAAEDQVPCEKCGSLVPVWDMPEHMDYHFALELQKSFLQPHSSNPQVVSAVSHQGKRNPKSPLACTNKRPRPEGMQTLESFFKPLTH
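Pol eta (10 nM) was preincubated with compounds for 15 min at room temperature, after which fluorescent replication substrate (50 nM final) was added to start the reaction. Fluorescence was read kinetically at 0 and 10 min.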
Pol beta inh – qHTS Assay for Inhibitors of DNA Polymerase Beta; Pol beta primer extension/strand displacement, fluorescence kinetic; P06746; Potency, µM (series often up to 114 µM), most hits filed as inhibitors; 340,000 tested, 1.3% active; AID 485314, 2010
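Preincubation: enzyme (10 nM) with compound, 15 min, RT. Reaction: substrate added to 50 nM final. Reads: 0 and 10 min. Analysis: normalized, Hill fit.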
Pol kappa inh – qHTS for Inhibitors of Polymerase Kappa; purified Pol kappa, fluorescent DNA synthesis assay, 10 min; Potency, µM (top dose mostly 107 µM), most hits filed as inhibitors; 400,000 tested, 0.53% active; AID 588579, 2011
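Here, compound and 10 nM enzyme are combined for 15 min at room temperature; adding 50 nM substrate (final) starts DNA synthesis, tracked by fluorescence at 0 and 10 min against buffer-only wells.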
A number is an active result; 0 = inactive; ? = inconclusive; - = not tested or not shown; ! = repeats disagree. Unless noted, calls follow the shape of the dose curve; as a rule, active = well fitted inhibition curve with a large enough effect; inconclusive = small, poorly fitted or top-dose-only effect, or another doubt; inactive = no such curve, though single readings can be large or run the other way.

SMILES	PI5P4K alpha inh	ALOX12 inh	POLI inh	Pol eta inh	Pol beta inh	Pol kappa inh
CCSC1=C(C#N)C2(CCCC2)C(C#N)=C(N)N1	-57	0	0	0	0	0
CN(C)c1ccc(-c2cncnc2NCCN2CCOCC2)cc1	-	?	-	-	-	0
CN(C(=O)c1cccc(OC(F)F)c1)C1CCCCC1	-	0	-	-	-	-
O=c1c2c(-c3ccccc3)csc2ncn1/N=C/c1ccc(O)c([N+](=O)[O-])c1	0	?	0	0	0	0
Cc1ccc(C(=O)NCC(c2ccco2)N2CCc3ccccc3C2)cc1 (configuration not stated)	0	8.9µM	0	0	-	0
CC(C)CC(=O)Nc1ccc(C(=O)NNC(=O)C(c2ccccc2)c2ccccc2)cc1	-	0	0	0	0	0
c1ccc(-c2cc3n(c2)CCc2ccccc2-3)cc1	0	6.31µM!	0	0	0	0
COc1ccccc1NC(=O)Cn1cc(S(=O)(=O)Cc2ccccc2)c2ccccc21	-	?	0	79µM	?	0
O=C(Nc1ccc(Cl)cc1)N1Cc2[nH]cnc2C[C@H]1c1nc(-c2ccc3ccccc3c2)no1	-	0	-	-	-	-
CCOc1ccccc1Nc1nc(-c2cccc(Cl)c2)c2c(n1)-c1ccccc1OC2	-	0	0	0	40µM	89µM
O=S(=O)(O)Sc1ccccc1	0	?	-	0	-	-
COc1ccc(-c2nc(SC(C)C(=O)NC3CC3)n[nH]2)c(OC)c1 (configuration not stated)	-	0	-	-	-	-
NC(=O)CC(NSc1ccccc1[N+](=O)[O-])C(=O)O (configuration not stated)	-57	?	?	0	0	0
c1ccc2c(-c3ccn[nH]3)cccc2c1	-	25µM	-	-	-	-
CO[C@@]1(NC(=O)CSCC#N)C(=O)N2C(C(=O)O)=C(CSc3nnnn3C)CSC21 (some centres not stated)	-	-	-	-	-	0
CN(C)c1ccc(CN2CCOC[C@H]2c2ncc(-c3cccc(Cl)c3)[nH]2)cc1	-	0	-	-	-	-
CNc1ncncc1-c1ccc(C(=O)N(C)C)cc1	-	32µM	-	-	-	0
COc1cc(/C=C2/SC(=Nc3ccc(O)cc3)NC2=O)ccc1O	-90	?	?	32µM	20µM	?
COC(=O)[C@@H]1Cc2ncn(C(C)C)c2CN1S(=O)(=O)c1cccc(C(F)(F)F)c1	-	0	-	-	-	-
CN(C)/C=C/C(=O)c1ccc(Br)cc1	0	7.9µM	0	0	0	0
CN1CCN(S(=O)(=O)c2ccc(NC(=S)NC(=O)c3ccc(Cl)cc3)cc2)CC1	-51	?	?	?	0	0
COc1cc2ccc3c(CCN(C)C)cc(OC)c(OC)c3c2cc1OC	0	0	?	0	0	0
Cc1cc(C)n2nc(CC(=O)Nc3nc(-c4cccc(Cl)c4)cs3)nc2n1	-	0	-	-	-	-
NC(=O)N/N=C/c1coc2ccc3ccccc3c2c1=O	0	0	0	0	0	0
COc1cccc(NS(=O)(=O)c2ccc(S(=O)(=O)N3CCCC3)cc2)c1	0	0	0	0	-	0
SMILES	PI5P4K alpha inh	ALOX12 inh	POLI inh	Pol eta inh	Pol beta inh	Pol kappa inh
CCOC(=O)Nc1ccc2c(c1)C(=NNC(=S)NC)c1ccccc1-2	0	39.8µM	-	0	-	-
Cc1ccc(C(=O)NC(=S)Nc2ccccc2C(F)(F)F)cc1C	0	?	0	0	0	0
C=CCNC(=O)c1ccc(C2SCC(=O)N2Cc2ccco2)cc1 (configuration not stated)	0	0	45µM	?	?	?
CN(Cc1ccc(F)cc1)Cc1cn(-c2ccccc2)nn1	-	0	-	-	-	-
COc1ccccc1OCC(=O)N/N=C/C=C/c1ccc([N+](=O)[O-])o1	0	?	79.4µM	?	31.6µM	?
CC1=CC(C)C2(COC(CC(C)C)OC2)C(C)C1 (configuration not stated)	-	0	-	-	-	-
CCOC(=O)c1ccc2nc(C(F)(F)F)[nH]c(=O)c2c1	-57.2	0	0	0	0	0
COc1cc(/C=N\NC(=O)c2ccc(-c3ccccc3)cc2)ccc1OCC(N)=O	0	0	0	0	0	0
O=C(Cc1cccs1)Nc1ccc(-c2nnn(CC(=O)N3CCOCC3)n2)cc1	-	-	0	0	18µM	0
Cc1noc(-c2ccc(OC3CN(C(=O)Cc4cccs4)C3)cc2)n1	-	7.1µM	-	-	-	-
CCOc1ccc(-c2nc3ccc4ccccc4c3c3c2CCCC3)cc1	-	0	-	-	-	-
O=C1OC(c2ccc(F)cc2)=C/C1=C\c1ccc([N+](=O)[O-])o1	-	-	-	-	7.08µM	-
C#CCNC(=O)C1=C[C@@H](c2ccc(C#C)cc2)C[C@@H](OCCCCO)O1	-56.3	?	50.1µM	25.1µM	-	?
CC(Sc1cccc2cccnc12)C(=O)NC(=O)NC(C)(C)C (configuration not stated)	-	12.6µM	-	-	-	-
COc1ccc(C(=O)c2cn(CC(=O)Nc3cc(OC)cc(OC)c3)c3ccc(OC)cc3c2=O)cc1	-	0	?	79µM	0	0
FC(F)(F)c1ccccc1-c1cc(NCc2cccnc2)ncn1	-	45µM	-	-	-	0
CCOC(=O)c1c(S(=O)(=O)N2CCCC2)nn(CC)c1C	-	12.6µM	-	-	-	-
O=C(OCc1cc(=O)oc2cc(O)ccc12)c1n[nH]c2ccccc12	-	25.1µM	-	-	-	-
O=c1nc(/C=C/c2cccn2-c2ccc([N+](=O)[O-])cc2)cc(C(F)(F)F)[nH]1	-69	?	40µM	45µM	?	89µM
COc1cccc(C(=O)NN2CC(O)=C(c3nc4ccccc4s3)C2=N)c1	0	0	?	0	?	0
CCOc1ccc(C2C(C(=O)c3ccc(C)o3)=C(O)C(=O)N2c2cc(C)on2)cc1OC (configuration not stated)	0	25µM	0	0	0	0
CCc1ccc(C2C(C#N)=C(N)SC(N)=C2C#N)cc1	-	?	?	0	0	0
CCN(Cc1ccccc1)C(=O)Nc1ccc2c(C)cc(=O)oc2c1	-	0	-	-	-	-
CC(=O)c1cccc(NC(=S)NCCc2ccc(Cl)cc2)c1	0	?	0	0	0	0
O=C(Nc1ccc(O)cc1)c1cc(=O)[nH]c2ccccc12	-	0	-	-	-	-
SMILES	PI5P4K alpha inh	ALOX12 inh	POLI inh	Pol eta inh	Pol beta inh	Pol kappa inh
Cc1cccc(Cn2c(-n3nc(C)c(C)c3C)nc3c2c(=O)[nH]c(=O)n3C)c1	-	0	-	-	-	-
Cc1cccc(Cc2c(C)nc3nc(SCC(=O)NCc4ccco4)nn3c2C)c1	0	?	0	0	?	0
CCOc1ccc(NC2=NCCC(=O)N2Cc2cccs2)cc1	0	0	0	0	0	0
Oc1cccc(/C=N/N(Cc2ccccc2)c2ccccc2)c1	0	50.1µM	0	0	0	0
CSc1ccc(C2C(C(=O)c3ccco3)=C(O)C(=O)N2c2nnc(SC)s2)cc1 (configuration not stated)	0	40µM	?	?	0	0
CN(C)CCc1cc2c(c3c1ccc1ccccc13)OCO2	0	?	?	0	20µM	?
CN(CCOC(=O)c1ccccc1Br)C(C)(C)C	-	0	-	-	-	-
Clc1ccc(N/N=C/c2cccc3ccccc23)cc1Cl	-	5µM	-	-	-	-
